According to PubChem BioAssay AID504697 (The Scripps Research Institute Molecular Screening Center, 2011):
Active and inactive are the calls of the source.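 Rule for the calls: active = EC50 at or below 10 µM; inactive = EC50 above 10 µM.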

Assay: fluorescence interference artefacts, compound only, dose response, artefact control for cardiac thin filament activator project, biochemical, no RTF in test wells (AID 504697);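 note: emission near 535 nm under roughly 485 nm excitation as for IANBD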
Details: compound-only fluorescence in RTF assay buffer with Ca2+ (no RTF in test wells), artifact counterscreen
In the case of `O=C(CCSc1ccccc1)N1CCN(C(=O)c2ccco2)CC1`, the EC50 is reported as > 71.5 µM (inactive).
In the case of `Cc1ccc(N=Nc2c(O)n(CN3CCOCC3)c3ccccc23)cc1`, the EC50 is reported as > 71.5 µM (inactive).
In the case of `COc1ccc(NC(=O)/C(C#N)=C\c2ccc(N3CCOCC3)o2)cc1`, the EC50 is reported as 3.63 µM (active).
In the case of `CC(C)(C)C(=O)/C=c1\s/c(=C\c2ccc(-c3ccc([N+](=O)[O-])cc3)o2)c(=O)n1CC(=O)NC(N)=O`, the EC50 is reported as 1.72 µM (active).
For `O=C(NCc1nnc(SCC(=O)N2CCCCCC2)o1)c1ccco1`, the EC50 was > 71.5 µM (inactive).
With `O=[N+]([O-])c1ccc(NN=Cc2cccc3ccccc23)nc1` the EC50 was 62.7 µM (inactive).
In the case of `Cc1ccc[n+](-c2nc([O-])sc2C=O)c1`, the EC50 is reported as 5.53 µM (active).
In the case of `COc1ccc2ccccc2c1C(O)c1nccn1C` (stereo not given), the EC50 is reported as 10.7 µM (inactive).
For `Cc1cccn2c(=O)c(/C=C3\SC(=S)N(CC(C)C)C3=O)c(NCCCOC(C)C)nc12`, the EC50 was 0.988 µM (active).
In the case of `CCOc1cc(N2CCOCC2)c(OCC)cc1NC(=O)CCS(=O)(=O)c1ccc(Cl)cc1`, the EC50 is reported as > 71.5 µM (inactive).
In the case of `O=c1[nH][nH]c(C(F)(F)F)c1C=Nc1cccc(Cl)c1`, the EC50 is reported as > 71.5 µM (inactive).
In the case of `CCOC(=O)/C(=C\c1c[nH]c2ccccc12)NC(C)=O`, the EC50 is reported as > 71.4 µM (inactive).
For `COc1ncnc2c1N=C1CC(C)(C)CC(N)=C1S2`, the EC50 was 23.5 µM (inactive).
In the case of `CC(=O)N1CCc2c(sc(NC(=O)C3CCCN3S(=O)(=O)c3cccs3)c2C(N)=O)C1` (stereo not given), the EC50 is reported as 42.6 µM (inactive).
With `CCN(CC(=O)Nc1ccccc1C(F)(F)F)C(=O)c1ccc(-n2nc(C)c(CCC(=O)OC)c2C)cc1` the EC50 was > 71.5 µM (inactive).
